Source: PubChem (National Center for Advancing Translational Sciences (NCATS))
Only some compounds are listed: those with a hit (about 8.3% of all), similar ones and a draw of the others.
SW480 rerep = inducers of DNA re-replication in SW480 colon cancer cells; actives 1.8% (n = 340,000); Potency, µM (highest dose often 46.1 µM), for inactives: at the top dose re-replication activation, usual class: activators; AID 624297; SW480 DNA re-replication, Hoechst DNA content imaging, 48 h; further: potency means the concentration at half of the fitted maximal effect; % of control where 0% means no effect; nearly all actives have a fitted effect of over 55% in size
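Per well, 250 cells were exposed to pinned compound for 48 hr. Nuclear DNA was visualised with Hoechst (40 min, 37 C) and total object intensity recorded by fluorescence scanning.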
MCF10A rereplic = inducers of DNA re-replication in MCF 10A breast cells; actives 2.9% (n = 350,000); MCF 10A DNA re-replication, Hoechst nuclear intensity, 48 h; Potency, µM (series often up to 46.1 µM), for inactives: top-dose activity, positive = re-replication, actives largely listed as activators; further: potency means the concentration at half of the fitted maximal effect; % of control where 0% means no effect; nearly all actives have a fitted effect of over 50% in size
Giardia kill = Giardia lamblia killing | Giardia lamblia trophozoite viability | activity change, % at 7.66 µM, hits read low | actives 0.15% (n = 340,000) | AID 540267; in the data active means activity change below about -80%; inconclusive means between about -30% and that limit;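 further: parasites exposed to compound for two days anaerobically before the ATP read; on the % scale 0 is the no-effect control and ±100 the full control effect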
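Luminescence from cellular ATP indicates surviving trophozoites (100 cells/well) following 48 hrs anaerobic compound treatment at 37 deg C; signal develops 15-30 min at room temperature.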
RORgamma inh = blocks mouse ROR gamma transcriptional activity. P51450. AID 2551. actives 5.4% (n = 310,000). Potency, µM (series often up to 53.6 µM), for the others: at the highest dose activity change, negative = inhibition, hits mostly inhibitors. Drosophila S2 Gal4-RORgamma UAS-luciferase reporter, 20 h; further: potency means the concentration at half of the fitted maximal effect; on the % scale 0 is the no-effect control and ±100 the full control effect; nearly all actives have a fitted effect of over 60% in size
Target sequence (P51450 whole entry, looked up, the tested form may be a part): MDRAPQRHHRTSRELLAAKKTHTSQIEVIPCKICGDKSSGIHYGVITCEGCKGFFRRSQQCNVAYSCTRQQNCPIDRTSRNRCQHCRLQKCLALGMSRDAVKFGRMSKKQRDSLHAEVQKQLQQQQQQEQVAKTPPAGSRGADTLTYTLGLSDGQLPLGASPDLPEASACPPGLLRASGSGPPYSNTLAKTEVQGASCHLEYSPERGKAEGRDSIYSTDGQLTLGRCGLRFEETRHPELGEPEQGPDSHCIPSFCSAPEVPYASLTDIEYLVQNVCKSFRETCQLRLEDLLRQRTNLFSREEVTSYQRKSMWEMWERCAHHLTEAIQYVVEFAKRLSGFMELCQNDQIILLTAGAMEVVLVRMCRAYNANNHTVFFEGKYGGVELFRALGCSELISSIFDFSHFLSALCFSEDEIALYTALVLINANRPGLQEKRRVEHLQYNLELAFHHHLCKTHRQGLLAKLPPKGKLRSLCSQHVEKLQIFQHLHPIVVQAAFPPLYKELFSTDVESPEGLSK
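Drosophila S2 cells stably expressing Gal4-DBD/mouse RORγ fusion under metallothionein promoter plus UAS-luciferase; compound 1 h, then 700 uM CuSO4 induction for 20 h at ambient temperature; inhibition read as reduced luminescence.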
VP16 counter = Gal4-VP16 reporter inhibition counter-screen | Drosophila S2 Gal4-VP16 UAS-luciferase, luminescence, 20 h | Potency, µM (titrated, usually from 53.6 µM), for inactives: at the top dose activity, negative = inhibition, hits mostly inhibitors | actives 3.5% (n = 310,000) | AID 2546;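 further: Gal4-VP16 expression switched on by copper sulfate through the metallothionein promoter; potency means the concentration at half of the fitted maximal effect; on the % scale 0 is the no-effect control and ±100 the full control effect; nearly all actives have a fitted effect of over 50% in size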
Chronic BCR inh = blocks chronic active B-cell receptor signaling; Potency, µM (highest dose often 46.1 µM), inactives show at the top dose activity change, negative = inhibition, usual class: inhibitors; AID 493014; actives 0.05% (n = 340,000); ABC-DLBCL IkBa-CBG/CBR reporter, luminescence ratio, 4 h; active means well fitted inhibition curve with a large enough effect in the signal ratio, with a control signal flat, not every such curve was filed as active; inconclusive means small, poorly fitted or top-dose-only effect, or effect the other way, or a change in a side signal; the % refers to the signal ratio;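 further: potency means the concentration at half of the fitted maximal effect; plate controls were basal doxycycline-induced cells for no effect and cells given 10 µM MG132 for full effect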
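Concentration-response series (up to 46 uM) were applied to TMD8 dual-reporter cells for 4 h at 37C with doxycycline. Green/red ratio, after filter-overlap correction, defined %Activity; red signal alone was normalised to basal cells and zero luminescence.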
The depositor's hits bear a star; ? = inconclusive; . = not tested or not shown; [ ] = another dose, or the depositor's remark. Unless noted, the call rests on the fitted dose curve; in most records, active means well fitted curve in the direction sought with a large enough effect; inconclusive means small, poorly fitted or top-dose-only effect, or another doubt; inactive means no such curve, though single readings can be large; an effect the other way counts as inactive or inconclusive.

SMILES	SW480 rerep	MCF10A rereplic	Giardia kill	RORgamma inh	VP16 counter	Chronic BCR inh
Cc1ccccc1OCCc1c(C)[nH]c(=S)[nH]c1=O	3.7µM*	?	-18	?	-17%	?
CCOC(=O)c1cc(-c2ccc(OC)cc2)n(CCC(=O)NCCc2ccccc2)c1C	.	.	.	.	.	-3%
Cc1cc(C)n(-c2nc3ccccc3c(=O)n2OCc2ccc(Cl)cc2)n1	10%	5%	0	10µM*	?	-2%
N#C/C(=C\c1cccc(Br)c1)C(=O)N1CCCCC1	?	23µM*	-6	2.5µM*	?	-13%
COc1ccc(C(=O)NC(=S)Nc2ccc(N3CCN(C(C)=O)CC3)cc2)cc1[N+](=O)[O-]	-2%	9%	-10	?	18µM*	-1%
C(=N\Nc1nc2ccccc2s1)/c1cccs1	12%	-3%	0	1.3µM*	3.2µM*	?
C=CCn1c(OCc2ccccc2)n[nH]c1=S	5%	2%	10	4µM*	18µM*	5%
CCSc1nnc(NC(=O)[C@@H](NC(=O)c2cccc(C)c2)C(C)C)s1	13%	?	3	32%	-1%	-2%
COc1cc2c(cc1OC)C(c1ccccc1)N(C(=O)CCl)CC2 (centres undefined)	16µM*	16µM*	-3	25µM*	?	?
Cc1nn(C)c(C)c1/C=N/NC(=O)CCn1nc(C)c([N+](=O)[O-])c1C	-12%	4%	-13	-7%	3.5µM*	0%
COc1cccc(-c2nnc(NC(=O)c3ccco3)s2)c1	-6%	-4%	-14	1%	-3%	?
Cc1cnc(NC(=O)CCNC(=O)c2ccccc2Cl)s1	3%	-11%	14	8%	6%	10%
CS(=O)(=O)OCC(O)C(O)COS(C)(=O)=O (centres undefined)	19%	20%	.	9%	0%	.
Cc1[nH]cnc1C(=O)N/N=C/c1ccc([N+](=O)[O-])s1	?	?	?	-30%	?	?
COc1cc(C(=O)NC(=S)Nc2ccccc2N2CCOCC2)cc(OC)c1OC	?	8%	21	-16%	-13%	?
CCc1ccc(S(=O)(=O)/N=C2\C=C(Nc3ccc(O)cc3)C(=O)c3ccccc32)cc1	5.8µM*	3.7µM*	-19	10µM*	11µM*	?
CCOC(=O)N=Nc1c(O)n(Cc2ccccc2)c2ccccc12	-8%	1%	-23	?	-1%	-11%
Cc1cc(OCc2cc(C(=O)N3CCN(CC4CC4)CC3)no2)cc(C)c1Cl	?	16%	3	?	-2%	?
COc1cccc(-c2nc3ccccc3s2)c1	-3%	2%	-18	-24%	?	?
CN(C)c1ccc(/C=N/NC(=O)c2ccc(Cl)cc2)cc1	-6%	?	-24	8.9µM*	-10%	?
COc1ccc(-c2cn(-c3ccc(C)cc3C)c(=S)[nH]2)cc1OC	-3%	4%	-7	?	?	?
O=C(CN1C(=O)c2ccccc2S1(=O)=O)c1ccc(F)cc1	0%	1%	1	7.9µM*	5µM*	-3%
Cc1ccc(C(=O)N/N=C/c2ccc(N3CCOCC3)cc2)c(C)c1	-6%	0%	-6	-13%	-2%	-4%
COc1ccccc1NS(=O)(=O)c1cccc(C(=O)OCC(=O)Nc2cc(C)on2)c1	-5%	5%	1	11µM*	-25%	?
CC(C)(C)OC(=O)NCc1ccc(NC(=O)c2nc[nH]c2C(=O)N[C@@H](Cc2ccccc2)C(=O)OC(C)(C)C)cc1	-2%	?	13	7.1µM*	11µM*	?
SMILES	SW480 rerep	MCF10A rereplic	Giardia kill	RORgamma inh	VP16 counter	Chronic BCR inh
CN1C(C(=O)NCC2CC2)CC2Cn3c(nc4cc(Cl)c(Cl)cc43)C21 (centres undefined)	12%	5%	11	19%	0%	?
Cc1ccnc(NC(=O)COc2ccccc2[N+](=O)[O-])c1	.	.	.	11µM*	?	1%
Cc1ccc(-n2cc(-c3ccccc3)[nH]c2=O)cc1F	-9%	1%	9	31%	3%	?
COC(CNC(=O)C1CCCN1C(=O)OCc1ccccc1)OC (centres undefined)	-12%	-3%	16	-9%	-6%	0%
CCOC(=O)c1csc(N/N=C2\CCc3ccccc32)n1	-5%	?	30	10µM*	?	?
CC1(C)CCc2cc(-c3ccnc(=S)[nH]3)ccc2O1	0%	0%	8	1.8µM*	3.2µM*	0%
N#C/C(=C(/O)CSc1n[nH]c(N)n1)c1nc2ccccc2[nH]1	-10%	8%	-4	-34%	-3%	-5%
O=C1OCCN1C(=O)[C@H]1[C@H](c2ccc(Cl)cc2)C(c2ccc(F)cc2)=NN1c1ccc(Br)cc1	21µM*	?	-20	4%[40.7 µM]	-15%[40.7 µM]	?
CC(=O)NN1C(=O)c2ccccc2NC1c1ccc([N+](=O)[O-])o1 (centres undefined)	23µM*	15%	6	-38%	-8%	11%
Cc1ccc(N2C(=O)C3C4C=CC(CNC(=S)Nc5ccc(Cl)cc5)(O4)C3C2=O)cc1 (centres undefined)	28%	?	-1	7.1µM*	3.2µM*	?
CN(C)S(=O)(=O)N1CCN(CC(O)COc2ccc3cc(Br)ccc3c2)CC1 (centres undefined)	10%	0%	3	63%	-26%	-7%
CCOC(=O)c1ccc2c(c1)n(CC)c(C)[n+]2CC	-5%	-12%	-2	1%	1%	-1%
C[C@@H]1C[C@@H]2OC(=O)[C@]3(C)[C@H]2[C@@H](OC3(C)O)[C@]2(C)C(=O)C=C[C@H]12 (some centres undefined)	?	?	-3	14%	-10%	?
Cc1ccc2nc(-c3ccc(NC(=O)COC(=O)c4ccc(=O)[nH]c4)cc3)sc2c1	?	1%	-17	0.28µM*	5µM*	5%
COc1cc(OC)cc(C(=O)NNC(=O)c2ccc3ccccc3n2)c1	?	17%	6	.	.	?
Cc1ccc(C)c(NC(=O)C(=O)NCCc2c[nH]c3ccccc23)c1	0%	9%	5	?	-15%	?
CCN(CC)CCNC(=O)C(Cl)=C1C(Cl)=C(Cl)C(Cl)=C1Cl	12µM*	10µM*	15	.	.	.
